According to PubChem BioAssay (NCI):
This is part of a sample that, as a whole, favours compounds with a hit. Of some 79,000 tested, about 15% had one in any assay. Activity calls are given as the source filed them. Rule as the data show it: active = growth inhibition above about 70%; inactive = the rest.

How the values were obtained:
[1] = NCI Yeast Anticancer Drug Screen. Data for the rad52 strain (AID 147);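 also: 0% = growth of vehicle-treated control cultures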; conditions: S. cerevisiae rad52 mutant growth inhibition, active compounds read high
Method in brief: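 Here a repair-compromised yeast strain receives each compound; its growth is then quantified and normalised to vehicle-only controls.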

[2] = NCI Yeast Anticancer Drug Screen. Data for the wt1 strain (AID 149);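 also: 0% = growth of vehicle-treated wt1 cultures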; conditions: S. cerevisiae wt1 strain (SPY 50644) growth inhibition, active compounds read high
Method in brief: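 wt1 yeast, compound-treated; % growth inhibition vs vehicle control.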

[3] = NCI Yeast Anticancer Drug Screen. Data for the rad50EPP+ strain (AID 151);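 also: 0% = growth of vehicle-treated control cultures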; conditions: S. cerevisiae rad50 mutant strain, active compounds read high
Method in brief: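 Read-out is yeast growth inhibition relative to vehicle; cells used were the rad50EPP+ strain.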

[4] = NCI Yeast Anticancer Drug Screen. Data for the mgt1 strain (AID 153); conditions: S. cerevisiae mgt1 mutant growth inhibition, active compounds read high
Method in brief: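 Measured: inhibition of mgt1 yeast growth by compound, normalized to vehicle-treated cultures.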

[5] = NCI Yeast Anticancer Drug Screen. Data for the rad50 strain (AID 155);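 also: 0% = growth of vehicle-only cultures of the same strain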; conditions: S. cerevisiae rad50 strain growth inhibition, active compounds read high
Method in brief: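 Genetically altered yeast (DNA repair pathway); compound treatment; growth inhibition vs vehicle ctrl.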

[6] = NCI Yeast Anticancer Drug Screen. Data for the mec2-1 strain (AID 157); conditions: S. cerevisiae mec2-1 strain, active compounds read high
Method in brief: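 Using mec2-1 yeast: add compound, measure growth, express inhibition versus vehicle-treated cultures.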

[7] = NCI Yeast Anticancer Drug Screen. Data for the rad14 strain (AID 159);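 also: 0% = growth of vehicle-treated control cultures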; conditions: S. cerevisiae rad14 strain growth inhibition, active compounds read high
Method in brief: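 Test compounds were applied to a repair-deficient yeast strain. Its growth was then compared with that of cultures given vehicle alone, and inhibition was expressed relative to those controls.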

[8] = NCI Yeast Anticancer Drug Screen. Data for the sgs1 mgt1 strain (AID 161);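 also: 0% = growth of cultures given vehicle only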; conditions: S. cerevisiae sgs1 mgt1 strain, active compounds read high
Method in brief: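 Yeast cells carrying a defined DNA-repair defect were exposed to test compounds. Growth inhibition was measured relative to vehicle-treated controls.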

[9] = NCI Yeast Anticancer Drug Screen. Data for the CLN2oe strain (AID 163);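 also: 0% = growth of vehicle-only control cultures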; conditions: S. cerevisiae CLN2oe strain, active compounds read high
Method in brief: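 Whole-cell yeast growth assay. A strain engineered for altered cell-cycle control received compound, and inhibition relative to vehicle-treated cultures was recorded.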

[10] = NCI Yeast Anticancer Drug Screen. Data for the cln2 rad14 strain (AID 165);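 also: 0% = growth equal to vehicle treated cultures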; conditions: S. cerevisiae cln2 rad14 strain, active compounds read high
Method in brief: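 Yeast strain cln2 rad14, bearing defects in cell cycle control and DNA repair, serves as the test system; values reflect growth inhibition compared with vehicle.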

[11] = NCI Yeast Anticancer Drug Screen. Data for the bub3 strain (AID 167); conditions: S. cerevisiae bub3 mutant strain, active compounds read high
Method in brief: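 Yeast carrying a defined mutation is treated with each compound, and growth is compared with that of vehicle-exposed cells to give inhibition.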

[12] = NCI Yeast Anticancer Drug Screen. Data for the wt2 strain (AID 169);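 also: 0% = growth of vehicle-treated yeast cultures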; conditions: S. cerevisiae wt2 strain growth inhibition, active compounds read high
Method in brief: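 Treated yeast vs. vehicle-treated yeast: growth inhibition determined.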

[13] = NCI Yeast Anticancer Drug Screen. Data for the sgs1 strain (AID 173);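 also: 0% = growth of vehicle-only control cultures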; conditions: S. cerevisiae sgs1 mutant, active compounds read high
Method in brief: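 A genetically defined yeast mutant is incubated with the test compound, and its growth is compared to that of the same strain given vehicle.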

[14] = NCI Yeast Anticancer Drug Screen. Data for the mlh1 rad18 strain (AID 175); conditions: S. cerevisiae mlh1 rad18 strain growth inhibition, active compounds read high
Method in brief: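 Steps: expose repair-defective yeast to compound; measure growth; express inhibition against vehicle-treated controls.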

[15] = NCI Yeast Anticancer Drug Screen. Data for the rad18 strain (AID 177); conditions: S. cerevisiae rad18 mutant growth inhibition, active compounds read high
Method in brief: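 Measured value is growth inhibition of a yeast strain bearing a DNA repair alteration, referenced to vehicle-treated cells.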

[16] = NCI Yeast Anticancer Drug Screen. Data for the mlh1 strain (AID 171);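 also: 0% = growth of vehicle-treated control cultures of the same strain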; conditions: S. cerevisiae mlh1 strain growth inhibition, active compounds read high
Method in brief: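 A yeast strain with a defined genetic lesion serves as the test organism. Cultures receive compound or vehicle, and growth is measured.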

[17] = at 5.0 µM (retest, dose inferred, filed as 0.5)
[18] = at 50.0 µM (retest, dose inferred, filed as 5.0)

Measured: growth inhibition

CN=C(N)N/N=C/c1ccc2c(c1)Cc1ccccc1-2
inactive: [1]; at 1.2 µM 6% | [1]; at 3.7 µM 19% | [1]; at 11.0 µM 20% | [1]; at 33.0 µM 31% | [2]; at 1.2 µM 0% | [2]; at 3.7 µM 17% | [2]; at 11.0 µM 4% | [2]; at 33.0 µM 8% | [2]; at 100.0 µM 44% | [3]; at 1.2 µM -6% | [3]; at 3.7 µM 12% | [3]; at 11.0 µM 23% | [3]; at 33.0 µM 32% | [4]; at 1.2 µM -11% | [4]; at 3.7 µM -2% | [4]; at 11.0 µM 1% | [4]; at 33.0 µM 14% | [5]; at 1.2 µM -7% | [5]; at 3.7 µM -9% | [5]; [17] 10% | [5]; at 11.0 µM -12% | [5]; at 33.0 µM -2% | [5]; [18] 64% | [6]; at 1.2 µM 9% | [6]; at 3.7 µM -4% | [6]; [17] 6% | [6]; at 11.0 µM -5% | [6]; at 33.0 µM -13% | [6]; at 50.0 µM 23.1% | [6]; at 100.0 µM 60% | [7]; at 1.2 µM -1% | [7]; at 3.7 µM -14% | [7]; at 11.0 µM -21% | [7]; at 33.0 µM -16% | [8]; [17] 24% | [8]; at 50.0 µM 30.2% | [9]; at 1.2 µM -90% | [9]; at 3.7 µM -34% | [9]; at 11.0 µM -16% | [9]; at 33.0 µM -5% | [10]; [17] -5% | [10]; [18] 27% | [10]; at 50.0 µM 19.8% | [11]; at 1.2 µM -15% | [11]; at 3.7 µM -4% | [11]; [17] 30% | [11]; at 11.0 µM -8% | [11]; at 33.0 µM 3% | [11]; at 50.0 µM 22.4% | [12]; at 1.2 µM -44% | [12]; at 3.7 µM -17% | [12]; at 11.0 µM -15% | [12]; at 33.0 µM 34% | [13]; at 1.2 µM 12% | [13]; at 3.7 µM 35% | [13]; at 11.0 µM 50% | [13]; at 33.0 µM 58% | [14]; [17] 42% | [15]; at 1.2 µM -5% | [15]; at 3.7 µM -15% | [15]; at 11.0 µM -12% | [15]; at 33.0 µM 1%
active: [1]; at 100.0 µM 94% | [3]; at 100.0 µM 97% | [4]; at 100.0 µM 92% | [5]; at 50.0 µM 72.8% | [5]; at 100.0 µM 92% | [6]; [18] 92% | [7]; at 100.0 µM 88% | [8]; [18] 83% | [9]; at 100.0 µM 80% | [11]; [18] 100% | [11]; at 100.0 µM 73% | [12]; at 100.0 µM 98% | [13]; at 100.0 µM 93% | [14]; [18] 85% | [14]; at 50.0 µM 81.2% | [15]; at 100.0 µM 90%

O=C(/C=C\c1ccc(Cl)cc1Cl)c1cccs1
active: [8]; [18] 71% | [11]; [18] 85% | [14]; [18] 88% | [15]; at 33.0 µM 73% | [15]; at 100.0 µM 84%
inactive: [1]; at 1.2 µM -2% | [1]; at 3.7 µM -3% | [1]; at 11.0 µM 3% | [1]; at 33.0 µM 10% | [1]; at 100.0 µM 16% | [2]; at 1.2 µM -2% | [2]; at 3.7 µM 0% | [2]; at 11.0 µM -5% | [2]; at 33.0 µM -6% | [2]; at 100.0 µM -7% | [3]; at 1.2 µM 9% | [3]; at 3.7 µM 23% | [3]; at 11.0 µM 47% | [3]; at 33.0 µM 55% | [3]; at 100.0 µM 58% | [4]; at 1.2 µM -4% | [4]; at 3.7 µM -6% | [4]; at 11.0 µM -4% | [4]; at 33.0 µM 2% | [4]; at 100.0 µM 5% | [5]; at 1.2 µM -1% | [5]; at 3.7 µM -2% | [5]; [17] 0% | [5]; at 11.0 µM 0% | [5]; at 33.0 µM 0% | [5]; [18] 61% | [5]; at 50.0 µM -9.15% | [5]; at 100.0 µM 5% | [6]; at 1.2 µM -6% | [6]; at 3.7 µM -2% | [6]; [17] -10% | [6]; at 11.0 µM 1% | [6]; at 33.0 µM 10% | [6]; [18] 18% | [6]; at 50.0 µM -6.25% | [6]; at 100.0 µM 10% | [7]; at 1.2 µM -2% | [7]; at 3.7 µM 1% | [7]; at 11.0 µM 5% | [7]; at 33.0 µM 9% | [7]; at 100.0 µM 7% | [8]; [17] 0% | [8]; at 50.0 µM 10.2% | [9]; at 1.2 µM -9% | [9]; at 3.7 µM -21% | [9]; at 11.0 µM -17% | [9]; at 33.0 µM -14% | [9]; at 100.0 µM -18% | [10]; [17] 9% | [10]; [18] 27% | [10]; at 50.0 µM -29.9% | [11]; at 1.2 µM 10% | [11]; at 3.7 µM 22% | [11]; [17] 30% | [11]; at 11.0 µM 38% | [11]; at 33.0 µM 47% | [11]; at 50.0 µM 54.9% | [11]; at 100.0 µM 48% | [16]; at 1.2 µM -4% | [16]; at 3.7 µM 0% | [16]; at 11.0 µM 1% | [16]; at 33.0 µM 7% | [16]; at 100.0 µM 12% | [13]; at 1.2 µM 0% | [13]; at 3.7 µM 1% | [13]; at 11.0 µM 12% | [13]; at 33.0 µM 33% | [13]; at 100.0 µM 45% | [14]; [17] 27% | [14]; at 50.0 µM 1.1% | [15]; at 1.2 µM 3% | [15]; at 3.7 µM 6% | [15]; at 11.0 µM 29%
